Screens from PubChem BioAssay.
This is a sample that favours compounds with a hit; in the whole collection about 19% have one here.
Pf growth 48h: inhibits P. falciparum growth in the first generation, 48 h | P. falciparum luciferase growth in erythrocytes, 48 h | Potency, µM (top dose mostly 28.7 µM), for the others: top-dose activity change, negative = inhibition, actives largely listed as inhibitors | hit rate 5.9% among 310,000 | AID 504832; further: potency means the concentration at half of the fitted maximal effect; on the % scale 0 is the no-effect control and ±100 the full control effect
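Here the parasites carry a stable luciferase gene and grow inside erythrocytes in Albumax-based RPMI medium with compound for one erythrocytic cycle. Activity is scored as loss of luminescent signal.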
Shiga toxin inh: Shiga toxin inhibition; AID 2315; inhibition, % at 38.7 µM; hit rate 9.2% among 290,000; Vero cells, Shiga toxin protein synthesis inhibition reporter; in the data active means inhibition mostly above about 28%, no sharp cut-off; inactive means mostly below about 43%; further: 0% is about no effect
Cycloheximide cs: affects cycloheximide protein synthesis inhibition readout, counter-screen. cell reporter, cycloheximide protein synthesis inhibition counterscreen. max response, %. hit rate 12% among 300,000. AID 2314; in the data active means max response mostly above about 13%, no sharp cut-off; inactive means mostly below about 14%; further: read at 38.3 µM for the half of the compounds with a filed dose; 0% is about no effect
AMA1-RON2 inh: AMA1-RON2 (P. falciparum) interaction inhibition; AlphaScreen AMA1-biotinylated RON2 peptide binding; Potency, µM (doses to about 58.2 µM), for the others: at the highest dose activity change, negative = inhibition, hits mostly inhibitors; hit rate 0.2% among 360,000; AID 720542;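 further: potency means the concentration at half of the fitted maximal effect; 0% = vehicle wells and -100% = peptide control; nearly all actives have a fitted effect of over 45% in size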
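AMA1 (3D7) with his tag at 25 nM final met compounds first, then biotinylated RON2 peptide at 25 nM; detection used donor plus acceptor beads, 10 µg/mL apiece, read by AlphaScreen after 30 min at room temperature.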
SARS PLpro yeast: SARS-CoV PLP inhibition in yeast | S. cerevisiae expressing SARS-CoV PLpro, growth rescue | Potency, µM (top dose mostly 32.9 µM), inactives show top-dose activity, positive = growth rescue, usual class: activators | hit rate 0.19% among 330,000; calls by dose curve; further: potency means the concentration at half of the fitted maximal effect; 0% is about no effect; nearly all actives have a fitted effect of over 55% in size
Pf growth 96h: P. falciparum growth inhibition at 96 hour, primary screen for plastid delayed-death inhibitors; Potency, µM (series often up to 28.7 µM), without a hit: at the top dose activity change, negative = inhibition, usual class: inhibitors; hit rate 6.9% among 320,000; AID 504834; P. falciparum luciferase reporter growth, 96 h; further: potency means the concentration at half of the fitted maximal effect; on the % scale 0 is the no-effect control and ±100 the full control effect
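Readout is luminescence from an integrated firefly luciferase in P. falciparum. Red cells, 2% hematocrit and 0.05% parasitemia final, were cultured with compound through two parasite generations (96 hours) at 37 C, 5% CO2.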
Active calls of the source: *; i = inactive; ? = inconclusive; . = no result given; [ ] = another dose, or the depositor's remark. Unless noted, the call rests on the fitted dose curve; in most records, active means well fitted curve in the direction sought with a large enough effect; inconclusive means small, poorly fitted or top-dose-only effect, or another doubt; inactive means no such curve, though single readings can be large; an effect the other way counts as inactive or inconclusive.

SMILES | Pf growth 48h | Shiga toxin inh | Cycloheximide cs | AMA1-RON2 inh | SARS PLpro yeast | Pf growth 96h
Cc1nc2ccccc2c(=O)n1C1CCCCCC1 | ? | -11.3 | -3.1 | 0.1% | 3.5% | 20.0%
COc1cc(Cl)cc(/C=C/c2ccc3ccccc3n2)c1OC(C)=O | 14.8% | 97.3* | 83.6* | 12.9% | 6.2% | ?
O=C(CSc1nnc(NC(=O)c2ccco2)s1)Nc1ccccc1F | 31.8%[1.15 µM] | 11.1 | 1.3 | 0.0% | -2.3% | 49.4%
CC1CCN(C(=O)CSCc2ccc(Cl)cc2)CC1 | . | 31.0 | 34.9* | 0.2% | 11.0% | 132.7%
N#Cc1ccccc1S(=O)(=O)N1CCN(C(=O)CN2CCCC2c2cccs2)CC1 (centres undefined) | 9.28µM* | . | . | -10.9% | -3.7% | 4.65µM*
COc1ccc(N(CC(=O)Nc2cc([N+](=O)[O-])ccc2C)S(C)(=O)=O)cc1OC | -0.4% | -4.6 | -0.9 | 11.1% | -0.6% | 11.1%
COc1ccc(C(=O)/C=C(\C)Nc2ccc3c(c2)OCO3)cc1 | 171.6% | i | 49.4* | -10.9% | -0.3% | 124.5%
CCOC(=O)NN1C(=O)c2ccccc2NC1C (centres undefined) | 28.6% | 13.9 | 2.0 | 3.3% | -0.8% | -15.7%
COc1ccc(NC(=O)Nc2ccc3c(c2)CC(=O)N([C@H](C)CO)C[C@@H](C)[C@H](CN(C)C(=O)Nc2ccccc2)O3)cc1 | . | . | . | 7.9% | 2.8% | .
O=C(O)C1CCN(C(=O)c2ccccc2N2C(=O)[C@@H]3Cc4c([nH]c5ccccc45)C(c4cccc(Cl)c4)N3C2=O)CC1 (some centres undefined) | ? | -6.3 | -3.0 | -6.9% | 3.9% | 9.28µM*
Nc1nc(-c2ccc(Cl)cc2)nn1C(=O)c1cccnc1 | 10.7% | 31.2* | 24.9* | -6.0% | -1.7% | 18.0%
COC(=O)c1ccc(NC(=O)c2c(C(=O)Nc3ccccc3)sc3nc(C)cc(=O)n23)cc1 | 7.4% | -3.8 | -3.1 | -1.6% | -0.2% | 11.7µM*
COc1ccc(C)cc1NC(=O)C(NC(=O)c1cc(OC)c(OC)c(OC)c1)C(C)C (centres undefined) | -34.9% | -5.3 | -1.8 | -4.6% | -0.2% | 13.1µM*
O=C(NCCn1ccc2ccccc21)C1CCCCC1 | -7.9% | 23.7* | 17.8* | 0.0% | ? | -3.9%
C(#Cc1ccccc1)Cn1nnc2ccccc21 | 37.0% | 49.2* | 36.5* | 14.2% | -5.6% | 39.6%
COc1ccc(CNC(=O)COC(=O)C2CCC(C(C)(C)C)CC2)cc1 (centres undefined) | 15.3% | 5.2 | -3.9 | 11.2% | 12.2% | -1.1%
CCOc1ccc(-c2nnn(CC(=O)c3ccc4c(c3)OCCO4)n2)cc1OCC | -11.3% | 18.2 | 33.6* | -0.2% | -3.0% | 14.7µM*
COc1ccc2nc(Nc3nc(CSc4nnnn4-c4ccccc4)cc(=O)[nH]3)nc(C)c2c1 | . | -11.4 | -2.7 | -3.1% | -0.6% | ?
COc1ccc(-c2nc(CN(CC3CCC(=O)N3)C(C)C)c(C)o2)c(C)c1C (centres undefined) | 0.0% | 86.7* | 24.8* | -1.0% | -1.0% | 31.9%
Clc1cccc(CSc2ccc(-c3cccnc3)nn2)c1 | -6.5% | 50.7 | 28.9* | 0.6% | -9.5% | 12.2%
O=S(=O)(NC1=NCCCCC1)c1ccccc1Cl | 2.7% | -6.6 | -0.4 | 4.3% | 0.9% | 22.8%
COc1ccc(-c2cc3ccccc3s2)cc1[C@H]1[C@H]2C=CC[C@@H](C)[C@@H]2C(=O)N1Cc1ccccc1 | -1.3% | 44.3 | 3.0 | -2.1% | 2.2% | ?
Cc1ccc(OCCCC(=O)NC2CCCCC2)cc1 | 11.8% | -4.5 | 6.2 | 1.2% | -3.4% | ?
Cc1cc(NC(=O)C(C)SCC(=O)Nc2ccccc2C(C)(C)C)no1 (centres undefined) | 13.1µM* | . | . | 14.9% | 14.2% | 14.7µM*
Cc1cccc(NC(=O)CCCc2ccccc2)c1 | 95.7% | 72.7* | 56.8* | 0.3% | -7.9% | 129.7%
